Measured values taken from PubChem BioAssay (NCATS).
“And” between values parts separate entries of the source, which are not always exact repeats. Equal values may be shown once. Values without a mark were called inactive. Inconclusive results are not listed. The source made the active and inactive calls. Unless noted, calls follow the shape of the dose curve; as a rule, active = well fitted curve in the direction sought with a large enough effect; inconclusive = small, poorly fitted or top-dose-only effect, or another doubt; inactive = no such curve, though single readings can be large; an effect the other way counts as inactive or inconclusive.

Key:
[1] = qHTS assay for small molecule activators of the nuclear factor-kappa B (NF-kB) signaling pathway (AID 651749; active = well fitted activation curve with a large enough effect in the signal ratio; the % refers to the signal ratio; also: % of control where 0% means no effect); settings: NF-kB-bla ME-180 cells, beta-lactamase FRET ratio, 16 h; stronger effect = higher value
Method in brief: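 Human ME-180 cervical cells with an NF-kB-bla construct; compounds added via 23 nL pin transfer, DMSO as vehicle; incubation 16 hr. Reporter activity measured by FRET disruption.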

[2] = target: Tumor necrosis factor (Homo sapiens) (UniProt P01375); experiment: qHTS assay to identify small molecules that stimulate Tumor Necrosis Factor-alpha (TNF-alpha) secretion (AID 651757; active = well fitted curve in the direction sought with a large enough effect in the signal ratio; the % refers to the signal ratio; also: 0% is about no effect); settings: Human cells, HTRF 665/615 ratio; series mostly up to 92.2 µM
Method in brief: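 Secreted TNF-alpha quantified by TR-FRET sandwich of two labeled anti-TNF-alpha antibodies, incubated 3 hr at room temperature. Preceded by 17 hr, 37 C compound treatment of THP-1 cells at 3000 cells/well.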

[3] = target: Peroxisome proliferator-activated receptor alpha (Homo sapiens) (UniProt Q07869); experiment: qHTS assay for small molecule agonists of the peroxisome proliferator-activated receptor alpha (PPARalpha) signaling pathway (AID 651778); settings: PathHunter PPARalpha complementation, chemiluminescence, 6 h; stronger effect = higher value; also: % of control where 0% means no effect
Method in brief: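 Cells plated at 2,000/well and held overnight at 37 C, 5% CO2, then compound added by pin tool for 6 hr; after PathHunter detection reagent and 60 min at room temperature, chemiluminescence from enzyme complementation was read.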

[4] = target: Nuclear receptor ROR-gamma (Homo sapiens) (UniProt P51449); experiment: qHTS assay for small molecule antagonists of the retinoid-related orphan receptor gamma (ROR-gamma) signaling pathway (AID 651802); settings: ROR-gamma antagonist cell reporter assay; series mostly up to 92.2 µM; also: nearly all actives have a fitted effect of over 60% in size; also: potency is read from the fitted curve at half-maximal effect
Method in brief: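 Luminescence (One-Glo, 30 min RT) measured 16 h after compound addition and doxycycline induction at 37C. Reporter: RORE-luciferase under TET-inducible ROR-gamma in CHO cells.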

[5] = qHTS assay to identify small molecules that stimulate interleukin-8 (IL-8) secretion (AID 651758; active = well fitted activation curve with a large enough effect in the signal ratio; the % refers to the signal ratio; also: 0% is about no effect); settings: HTRF ratio (665/615); series mostly up to 92.2 µM
Method in brief: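 Quantitative HTS in THP-1 monocytic cells at 2000 cells per well, with 16 hrs compound incubation at 37 C. IL-8 in the medium was then quantified by HTRF immunoassay, read after 1-3 hrs at room temperature.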

[6] = qHTS assay for small molecule disruptors of the mitochondrial membrane potential - 1 hr assay (AID 651754; calls by dose curve; also: nearly all actives have a fitted effect of over 35% in size; also: potency is read from the fitted curve at half-maximal effect); settings: series mostly up to 92.2 µM
Method in brief: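 Mitochondrial potential in living HepG2 cells after 1 hr compound treatment at 37C was read with Mito-MPS dye added for a further 30 min. Red aggregate and green monomer fluorescence were measured; loss of potential leaves dye as cytoplasmic monomers.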

[7] = qHTS assay for small molecule disruptors of the mitochondrial membrane potential - 5 hr assay (AID 651755; calls by dose curve; also: nearly all actives have a fitted effect of over 40% in size; also: potency is read from the fitted curve at half-maximal effect); settings: JC-1-type ratio dye; series mostly up to 92.2 µM
Method in brief: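 Seed HepG2 overnight, add compound, incubate 5 hr at 37C and 5% CO2, stain 30 min with Mito-MPS, then measure monomer (490/535 nm) and aggregate (540/590 nm) fluorescence.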

[8] = target: Arylsulfatase A (Homo sapiens) (UniProt P15289); experiment: qHTS screen for enhancers of Arylsulfatase A (ASA1): LOPAC Validation Assay (AID 720538); settings: ASA enzyme activity, LOPAC qHTS enhancer assay; series mostly up to 57.5 µM
Method in brief: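 Read-out: fluorescence at Ex=525/Em=598 nm after 1N NaOH final stop. Patient fibroblasts carrying ASA-I179S had 48h compound exposure, then 14h room-temperature pNCS hydrolysis (0.5mM final) in lysis buffer. Signal increase = enhanced activity.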

[9] = qHTS for compounds that reverse cellular toxicity of Amyloid beta (A-beta) peptide in yeast: LOPAC Validation Assay (AID 720559); settings: yeast expressing A-beta; series mostly up to 46.1 µM;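 also: plate controls were DMSO for no effect and equimolar ferric chloride plus clioquinol rescue for full effect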
Method in brief: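 OD600 growth readout after 48 hr at 30 C; A-beta-toxic yeast plus pinned compounds in medium. Normalization: DMSO = negative, equimolar FeCl3 + clioquinol = positive.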

[10] = qHTS for Activators of Parkin Expression: LOPAC Validation Assay (NLuc Reporter) (AID 720572;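 also: 0% = DMSO and 100% = positive control compound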); settings: Parkin promoter NanoLuc reporter cells, luminescence, percent of positive control, DMSO as zero; series mostly up to 46.1 µM
Method in brief: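 Cells harboring the Parkin-promoter coincidence reporter were treated for 24 h at seven concentrations. NLuc output was measured sequentially after the FLuc channel and scaled between DMSO and positive control values.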

Chain of Tumor necrosis factor (Homo sapiens) (P01375 whole entry, looked up): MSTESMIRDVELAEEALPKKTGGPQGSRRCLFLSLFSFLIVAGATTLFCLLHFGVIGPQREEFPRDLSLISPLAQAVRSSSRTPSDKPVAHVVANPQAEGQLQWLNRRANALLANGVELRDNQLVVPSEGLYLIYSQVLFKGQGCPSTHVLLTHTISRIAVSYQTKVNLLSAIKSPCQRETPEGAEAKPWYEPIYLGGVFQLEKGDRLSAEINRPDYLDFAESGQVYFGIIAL
Chain of Nuclear receptor ROR-gamma (Homo sapiens) (P51449 whole entry, looked up): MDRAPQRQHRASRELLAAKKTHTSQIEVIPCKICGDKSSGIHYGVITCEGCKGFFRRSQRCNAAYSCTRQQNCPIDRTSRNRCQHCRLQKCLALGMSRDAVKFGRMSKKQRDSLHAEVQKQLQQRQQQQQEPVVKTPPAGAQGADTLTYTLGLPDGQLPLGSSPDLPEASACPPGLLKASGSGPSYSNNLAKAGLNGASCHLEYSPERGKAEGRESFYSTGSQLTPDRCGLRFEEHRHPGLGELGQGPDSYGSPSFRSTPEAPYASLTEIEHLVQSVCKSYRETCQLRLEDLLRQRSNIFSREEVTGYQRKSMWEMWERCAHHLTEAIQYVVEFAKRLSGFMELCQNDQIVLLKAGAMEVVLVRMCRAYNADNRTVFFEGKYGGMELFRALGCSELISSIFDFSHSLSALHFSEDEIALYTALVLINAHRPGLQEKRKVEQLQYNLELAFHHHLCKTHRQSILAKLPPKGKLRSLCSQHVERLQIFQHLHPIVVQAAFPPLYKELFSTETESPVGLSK
Chain of Peroxisome proliferator-activated receptor alpha (Homo sapiens) (Q07869 whole entry, looked up): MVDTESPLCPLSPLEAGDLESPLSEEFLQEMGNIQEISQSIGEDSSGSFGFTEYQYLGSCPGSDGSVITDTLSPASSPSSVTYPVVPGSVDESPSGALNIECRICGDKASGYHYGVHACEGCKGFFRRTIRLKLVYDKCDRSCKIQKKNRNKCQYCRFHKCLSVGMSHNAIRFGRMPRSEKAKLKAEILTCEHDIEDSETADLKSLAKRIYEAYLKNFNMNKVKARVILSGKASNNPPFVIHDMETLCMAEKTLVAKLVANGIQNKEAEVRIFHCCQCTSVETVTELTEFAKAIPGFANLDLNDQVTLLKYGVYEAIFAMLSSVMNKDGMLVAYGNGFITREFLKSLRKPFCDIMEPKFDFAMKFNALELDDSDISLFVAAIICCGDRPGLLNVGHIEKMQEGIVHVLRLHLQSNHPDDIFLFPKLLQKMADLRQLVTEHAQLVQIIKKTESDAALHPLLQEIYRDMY
Chain of Arylsulfatase A (Homo sapiens) (P15289 whole entry, looked up): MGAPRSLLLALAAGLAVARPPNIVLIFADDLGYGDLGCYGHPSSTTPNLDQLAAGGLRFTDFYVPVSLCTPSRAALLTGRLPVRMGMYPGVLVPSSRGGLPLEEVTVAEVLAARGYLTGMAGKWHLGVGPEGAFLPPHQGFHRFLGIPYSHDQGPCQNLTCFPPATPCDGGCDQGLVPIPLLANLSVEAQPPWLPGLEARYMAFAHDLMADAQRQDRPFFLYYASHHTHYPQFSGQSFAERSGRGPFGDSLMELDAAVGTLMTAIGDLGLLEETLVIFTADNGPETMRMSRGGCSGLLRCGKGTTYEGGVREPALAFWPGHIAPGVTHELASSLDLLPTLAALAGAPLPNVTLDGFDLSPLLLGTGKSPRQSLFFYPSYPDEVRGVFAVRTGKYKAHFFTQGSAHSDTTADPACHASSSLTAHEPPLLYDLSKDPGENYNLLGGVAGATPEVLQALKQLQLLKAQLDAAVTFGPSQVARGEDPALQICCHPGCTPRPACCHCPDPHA

Compound: OC[C@H]1O[C@@H]2O[C@H]3[C@H](O)[C@@H](O)[C@@H](O[C@H]4[C@H](O)[C@@H](O)[C@@H](O[C@H]5[C@H](O)[C@@H](O)[C@@H](O[C@H]6[C@H](O)[C@@H](O)[C@@H](O[C@H]7[C@H](O)[C@@H](O)[C@@H](O[C@H]8[C@H](O)[C@@H](O)[C@@H](O[C@H]1[C@H](O)[C@H]2O)O[C@@H]8CO)O[C@@H]7CO)O[C@@H]6CO)O[C@@H]5CO)O[C@@H]4CO)O[C@@H]3CO
- activation [1]: -1.13%
- outcome [2]: inactive
- max response [3]: -4.97%
- Potency [4]: inactive

Compound: NC(=O)c1ccccc1O
- activation [1]: -1.49%
- outcome [2]: inactive
- outcome [5]: inactive
- max response [3]: 4.04%

Compound: Oc1c(Cl)cc(Cl)c(Cl)c1Cc1c(O)c(Cl)cc(Cl)c1Cl
- activation [1]: -1.07%
- Potency [6]: 2.98 µM (active)
- Potency [7]: 3.35 µM (active)
- max response [3]: 1.56% and 1.87%
- Potency [4]: 1.06 µM (active)

Compound: C/C=C/c1ccc(O)c(OC)c1
- outcome [2]: inactive
- outcome [5]: inactive
- max response [3]: -4.52% and -2.32%
- Potency [4]: inactive

Compound: CCCCC(CC)COC(=O)c1ccc(N(C)C)cc1 (stereo not drawn)
- activation [1]: -1.46% and -0.821%
- Potency [6]: 7.5 µM (active)
- Potency [7]: inactive
- outcome [2]: inactive
- max response [3]: 0.44% and -4.46%

Compound: CC(C)(C)CC(C)(C)c1ccc(O)c(-n2nc3ccccc3n2)c1
- activation [1]: 1.97%
- max response [3]: 12.6%

Compound: C#C[C@]1(O)CC[C@H]2[C@@H]3CCC4=Cc5oncc5C[C@]4(C)[C@H]3CC[C@@]21C
- activation [1]: 0.141%
- max response [3]: -4.33%

Compound: C=C[C@H]1CN2CC[C@H]1C[C@@H]2[C@@H](O)c1ccnc2ccc(OC)cc12
- activation [1]: -0.176%
- Potency [6]: inactive
- Potency [7]: inactive
- outcome [2]: inactive

Compound: CCCCCCCCOc1ccc(C(=O)c2ccccc2)c(O)c1
- activation [1]: -6.3%

Compound: CN=C(N)NCCC[C@H](N)C(=O)O
- outcome [8]: inactive; inhibitor; fitted 0.0054 uM
- outcome [9]: inactive
- outcome [10]: inactive

Compound: C=C[C@@]1(C)CC(=O)[C@]2(O)[C@@]3(C)[C@@H](O)CCC(C)(C)[C@@H]3[C@H](O)[C@H](OC(C)=O)[C@@]2(C)O1
- max response [3]: 0.227%

Compound: NC(N)=NCc1cccc(I)c1
- outcome [8]: inactive
- outcome [9]: inactive
- outcome [10]: inactive

Compound: CCCCCCCCCCCCCCCC(=O)O
- activation [1]: -0.401%

Compound: COc1cc([C@H]2Oc3cc([C@H]4Oc5cc(O)cc(O)c5C(=O)[C@@H]4O)ccc3O[C@@H]2CO)ccc1O
- Potency [6]: 18.8 µM (active)
- Potency [7]: 26.6 µM (active)
- max response [3]: -8.58%

Compound: CCCCOC(=O)CC(CC(=O)OCCCC)(OC(C)=O)C(=O)OCCCC
- activation [1]: -0.845%
- max response [3]: 5.65%

Compound: CC1(COc2ccc(CC3SC(=O)NC3=O)cc2)CCCCC1 (stereo not drawn)
- activation [1]: 0.57%

Compound: Oc1ccc(Cl)cc1Cc1cc(Cl)ccc1O
- outcome [2]: inactive

Compound: CCOC(=O)[C@H](CCc1ccccc1)N[C@@H](C)C(=O)N1[C@H](C(=O)O)C[C@H]2CCCC[C@@H]21
- outcome [9]: inactive
- outcome [10]: inactive

Compound: CCOc1ccccc1C(N)=O
- outcome [2]: inactive
- max response [3]: -1.03%
- Potency [4]: inactive

Compound: CC(C)(C)NC[C@H](O)COc1nsnc1N1CCOCC1
- outcome [9]: inactive
- outcome [10]: inactive
